Records with an inconclusive call do not appear. A number with no mark means an inactive call. Activity calls are given as the source filed them. The call rests on the fitted dose curve; in most records, active means well fitted inhibition curve with a large enough effect in the repeat runs; inconclusive means weak or mixed curves; inactive means no such curve, though single readings can be large or run the other way. Positions of bridges follow the written chain, without caps; N, C: chain ends. Non-standard residues stand in square brackets, D forms with d. Residues, ends and D or L forms follow the SMILES beside them. hArg = N=C(N)NCCCC[C@H](N)C(=O)O; Mpa = O=C(O)CCS
On the % scale 0 is the no-effect control and ±100 the full control effect; potency means the concentration at half of the fitted maximal effect.

The target in the assay is Cytochrome P450 2D6 (Homo sapiens) (UniProt P10635). Put plainly: Cytochrome P450 Family 2 Subfamily D Member 6 (CYP2D6) small molecule antagonists: luciferase reporter qHTS assay (AID 1671196). Further: nearly all actives have a fitted effect of over 50% in size. The following applies: P450-Glo CYP2D6 enzyme assay, luciferin luminescence, 1 h; series mostly up to 115 µM; activity change, negative = inhibition: at the top concentration. The source says: U.S. Tox21 Program National Center for Advancing Translational Sciences [NCATS] U.S. Environmental Protection Agency [EPA] National Institutes of Environmental Health Sciences [NIEHS] National Toxicology Program [NTP] U.S. Food and Drug Administration [FDA] Tox21 Assay Overview: Cytochrome P450 (CYP) enzymes are membrane-bound hemeproteins that play a key role in metabolism of drugs and xenobiotics. Evaluation of the effect of chemicals on CYP isozymes is useful to minimize the adverse drug reactions and toxicities in drug development process. Tox21 chemicals were tested for their effect on CYP enzyme activities by using P450-Glo (TM) screening systems (Promega Corporation, Madison, WI). These systems provide a luminescent method containing proluciferin substrates and are converted to luciferin products by CYP isozymes. The luciferin products formed are detected with a luciferin detection reagent, and the amount of light produced is proportional to CYP activity. P450-Glo (TM) CYP2D6 screening system (Catalog. No. V9890) was used to detect the compounds that interfere in CYP2D6 activity.
Sequence of Cytochrome P450 2D6 (Homo sapiens) (P10635 whole entry, looked up): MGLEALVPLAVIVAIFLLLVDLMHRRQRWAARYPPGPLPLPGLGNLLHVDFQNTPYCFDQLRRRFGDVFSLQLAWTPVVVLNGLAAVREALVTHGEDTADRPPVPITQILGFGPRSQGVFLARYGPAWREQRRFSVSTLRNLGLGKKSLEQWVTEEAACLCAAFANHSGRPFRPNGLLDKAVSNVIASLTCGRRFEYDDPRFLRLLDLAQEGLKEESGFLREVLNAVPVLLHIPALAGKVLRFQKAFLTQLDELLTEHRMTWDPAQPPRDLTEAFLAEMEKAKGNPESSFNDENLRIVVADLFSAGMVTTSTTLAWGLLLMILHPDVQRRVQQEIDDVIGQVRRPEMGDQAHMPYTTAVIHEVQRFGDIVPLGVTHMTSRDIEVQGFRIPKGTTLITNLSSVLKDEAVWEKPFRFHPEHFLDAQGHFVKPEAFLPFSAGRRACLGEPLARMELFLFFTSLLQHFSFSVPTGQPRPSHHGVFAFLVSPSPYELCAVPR
Tox21 Assay Protocol Summary: Two ul of enzyme-substrate mix was dispensed into medium binding white/solid 1536-well plates (Greiner Bio-One North America Inc., Monroe, NC) using a BioRaptr Flying Reagent Dispenser (FRD, Beckman Coulter, Brea, CA). […] The assay plates were incubated at room temperature for 10 min. Then 2 ul of NADPH regeneration solution was added to each well of the assay plates using an FRD and incubated at room temperature for 1 h. The reaction was stopped by adding 4 ul of detection reagent using an FRD and after 20 min incubation at room temperature the luminescence signal was measured using a ViewLux plate reader (Perkin Elmer, Shelton, CT). Data were expressed as relative luminescence units.
Take `OCCN1CCOCC1`: the “activity change, negative = inhibition” value is -0.0916%.
Regarding `OC1OCCOC1O` (stereo not given), the “activity change, negative = inhibition” value is 0.572%.
Regarding `N#Cc1cscn1`, the “activity change, negative = inhibition” value is -0.613%.
On the same count and under the same terms, as for `Cc1cc(C)c(C(=O)O)c(C)c1`, the figure is -8.69%; as for `CCC[C@@H]1C[C@@H](C(=O)N[C@@H]([C@H]2O[C@H](SC)[C@H](O)[C@@H](O)[C@H]2O)[C@@H](C)O)N(C)C1`, -3.33% [at 53 µM].
On the same count and under the same terms, as for `CC1=NN(c2ccc(S(=O)(=O)O)cc2)C(=O)C1`, the figure is -1.55%; as for `C[C@@H](O)C(=O)O`, -8.72%; as for `CCc1occc(=O)c1O`, -4.26%.
In the case of `CC(=O)c1cc(C)oc1C`, the “activity change, negative = inhibition” value is 1.23%.
For the compound `C=CCN1C[C@H](C(=O)N(CCCN(C)C)C(=O)NCC)C[C@@H]2c3cccc4[nH]cc(c34)C[C@H]21`, the Potency was 2.45 µM (active).
In the case of `CC(=O)OC(C)=O`, the “activity change, negative = inhibition” value was -7.41%.
Same read-out and setting: in the case of `N#Cc1ccccc1O` it was -4.45%.
On the same count and under the same terms, as for `CC(O)CC(C)O` (stereo not given), the figure is -7.54%.
The same measure, in the same setting: as for `CC(=O)CC(=O)Nc1ccc(C)cc1C`, the figure is -6.27%.
Turning to `COc1c2occc2c(OC)c2c(=O)cc(C)oc12`, the Potency is 12.3 µM (active).
Same read-out and setting: in the case of `OC1(c2ccc(Cl)cc2)CCNCC1` it was 5.49 µM (active).
On to `O=Cc1cc2ccccc2o1`, for which the “activity change, negative = inhibition” value is -19%.
Still for that read-out and setting: in the case of `CC12CCC(C1)C(C)(C)C2O` (stereo not given) it was -0.945%.
The same measure, in the same setting: in the case of `Fc1ccccc1` it was -14.4%; in that of `CC(C)(CO)C(O)C(=O)NCCCO` (stereo not given), -1.28%; in that of `C/C(CC(C)C)=N\O`, -8.86%.
With `O=C(O)[C@H](O)c1ccccc1`, the “activity change, negative = inhibition” value was -1.36% [at 53 µM].
Take `CC(C)C1OCCN1CCOC(=O)NCCCCCCNC(=O)OCCN1CCOC1C(C)C` (stereo not given): the Potency is 63.3 µM (active).
Regarding `Cc1ncc([N+](=O)[O-])n1CC(C)O` (stereo not given), the “activity change, negative = inhibition” value is -9.21% [at 53 µM].
The same measure, in the same setting: in the case of `O=C(CN1CCNCC1)NC1CCCCC1` it was -12.4% [at 53 µM]; in that of `C[C@]12CCC(=O)C=C1CC[C@H]1[C@@H]3CC[C@](O)(C(=O)CO)[C@@]3(C)C[C@H](O)[C@@]12F`, -5.56% [at 53 µM].
On to `CCn1cc(C(=O)O)c(=O)c2cnc(N3CCCC3)nc21`, for which the activity change, negative = inhibition is -1.62% [at 10.5 µM].
Same read-out and setting: in the case of `ONc1ccccc1` it was -13%; in that of `CC(C)c1ccc(C=O)cc1`, -11.6%.
As to `Cc1c(NC(=O)c2cccnc2)c(=O)n(-c2ccccc2)n1C`, the “activity change, negative = inhibition” value is -0.812% [at 53 µM].
For the compound `CC1OCCC1=O` (stereo not given), the “activity change, negative = inhibition” value is -0.473%.
Still for that read-out and setting: as for `C=Cc1ccc(C(C)(C)C)cc1`, the figure is 0.179%; as for `NC(=O)[C@@H]1CSSCCC(=O)N[C@@H](CCCCN=C(N)N)C(=O)NCC(=O)N[C@@H](CC(=O)O)C(=O)N[C@@H](Cc2c[nH]c3ccccc23)C(=O)N2CCC[C@H]2C(=O)N1` ([Mpa][hArg]GDWPC-NH2; disulfide 1-7), 1.41% [at 53 µM].
Still for that read-out and setting: as for `CCC(C)OC(C)CC` (stereo not given), the figure is 3.45%; as for `C/C=C(\C)C(=O)OCCc1ccccc1`, -12.7%.
Still for that read-out and setting: in the case of `O=C1CCC(=O)N1Cl` it was -9.64%; in that of `Cn1nnc2c(C(N)=O)ncn2c1=O`, -22.3% [at 53 µM]; in that of `OC[C@H]1O[C@@H](O[C@@H]2[C@@H](CO)O[C@](O)(CO)[C@H]2O)[C@H](O)[C@@H](O)[C@H]1O`, -20.6% [at 53 µM].
With `COC(=O)c1ccccc1C(=O)O`, the “activity change, negative = inhibition” value was -16.1%.
Turning to `OCC1CCC(CO)CC1` (stereo not given), the “activity change, negative = inhibition” value was -2.42%.

The values above are taken from PubChem BioAssay (Tox21).
